Laboratory results published in PubChem BioAssay (NCATS).
Inconclusive results are not listed. Calls of active or inactive are those of the source. Unless noted, the call rests on the fitted dose curve; in most records, active means well fitted curve in the direction sought with a large enough effect; inconclusive means small, poorly fitted or top-dose-only effect, or another doubt; inactive means no such curve, though single readings can be large; an effect the other way counts as inactive or inconclusive.

Assays:
[1] = P-glycoprotein substrates identified in KB-8-5-11 adenocarcinoma cell line, qHTS therapeutic library screen (AID 1346987); further: potency means the concentration at half of the fitted maximal effect; nearly all actives have a fitted effect of over 65% in size
Summary of the method: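 Steps: plate 500 KB-8-5-11 cells/well in DMEM + 10% FCS (colchicine removed); pin compounds in dose-response; incubate 72 h, 37 degree C, 5% CO2; add CellTiter-Glo, 5 min; read luminescence.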

[2] = system: Zika virus NS2B-NS3 protease (linked construct); assay: Primary screen NINDS Rhodamine qHTS for Zika virus inhibitors (AID 1347160); further: nearly all actives have a fitted effect of over 55% in size
Summary of the method: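 Percent inhibition, normalized to uninhibited and enzyme-free controls, is fitted to a 4-parameter Hill equation. Fluorescence change comes from a 15-min cleavage of 1.5 microM bis-peptide Rhodamine110 substrate by 25 nM linked NS2B-NS3 at room temperature.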

[3] = target: Calcium and integrin-binding protein 1 (Homo sapiens) (UniProt Q99828); assay: Primary qHTS for Identification of Calcium Integrin Binding Protein 1 (CIB1) Competitor (AID 1508620);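 further: GST tagged CIB1 binding a fluorescein labelled alphaIIb integrin peptide tracer; top concentration of the series differs between compounds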
Chain of Calcium and integrin-binding protein 1 (Homo sapiens) (Q99828 whole entry, looked up): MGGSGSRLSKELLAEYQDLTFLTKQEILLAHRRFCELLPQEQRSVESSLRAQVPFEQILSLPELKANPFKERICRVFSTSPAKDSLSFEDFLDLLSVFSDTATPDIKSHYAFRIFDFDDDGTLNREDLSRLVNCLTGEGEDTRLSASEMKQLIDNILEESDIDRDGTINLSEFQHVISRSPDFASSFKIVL
Summary of the method: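 CIB1-GST (1 uM final) and compound incubated 15 min at room temperature before adding FITC-alphaIIb peptide tracer (100 nM final). Competition for binding read by fluorescence polarization (ex 480, em 540) after another 15 min at room temperature.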

[4] = Primary qHTS for inhibitors of nuclear receptor binding SET domain protein 2 (NSD2) in an RCH-ACV wild type WT cells (2C) (AID 1645877); further: potency means the concentration at half of the fitted maximal effect; nearly all actives have a fitted effect of over 70% in size
[5] = target: Glutathione peroxidase 1 (Homo sapiens) (UniProt P07203); assay: Primary qHTS Assay for Inhibitors of Recombinant Selenoprotein Glutathione Peroxidase 1 (GPX1) (AID 1845191); further: nearly all actives have a fitted effect of over 65% in size
Chain of Glutathione peroxidase 1 (Homo sapiens) (P07203 whole entry, looked up): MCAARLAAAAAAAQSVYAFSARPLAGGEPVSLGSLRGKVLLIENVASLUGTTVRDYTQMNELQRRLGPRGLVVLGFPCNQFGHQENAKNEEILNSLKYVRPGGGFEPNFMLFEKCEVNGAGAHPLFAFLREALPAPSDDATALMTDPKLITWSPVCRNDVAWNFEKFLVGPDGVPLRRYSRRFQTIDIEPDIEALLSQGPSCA
Summary of the method: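 10 nM GPX1 + cpd, 30 min RT; start w/ 1 mM GSH, 0.5 mM cumene hydroperoxide, 0.5 mM NADPH, 100 nM GR, 0.01% BSA; buffer 50 mM Tris-HCl pH 7.5, 2 mM EDTA, 150 mM NaCl; Fl 340/450, 0 & 15 min.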

[6] = target: Luciferin 4-monooxygenase (Photinus pyralis) (UniProt P08659); assay: Primary firefly luciferase (FLuc) qHTS assay for identification of artifact compounds. (AID 1845220); conditions: outcome: dose series up to 54.1 µM unless noted; further: nearly all actives have a fitted effect of over 60% in size
Summary of the method: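 Cell-free, 1536-well qHTS. Buffer pH 7.6 with 0.01% Tween-20 and 0.05% BSA; 10 uM D-luciferin, 10 uM ATP; 10 nM P. pyralis luciferase; luminescence after 5 min.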

[7] = Primary fluorescence-based thiol-reactive (MSTI) qHTS assay for identification of artifact compounds. (AID 1845221); further: potency means the concentration at half of the fitted maximal effect; nearly all actives have a fitted effect of over 65% in size
Summary of the method: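 In PBS pH 7.4 with 2% DMSO, each compound met 4 uM MSTI for one hour at ambient temperature, shielded from light, before fluorescence detection.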

[8] = system: Nanoluciferase (engineered Oplophorus gracilirostris luciferase); assay: Primary Nanoluciferase (NLuc) qHTS assay for identification of artifact compounds. (AID 1845222)
Summary of the method: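 Compounds are pinned into diluted (1:55) conditioned medium of NLuc-expressing S16 cells and held 15 min at room temperature protected from light. Nano-Glo substrate follows, and luminescence is read 5 min later.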

[9] = Primary redox qHTS assay for identification of artifact compounds. (AID 1845223)
Summary of the method: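 Amplex Red (25 uM) and HRP (250 mU/mL) in HBSS, with compounds for 15 min, then 250 uM DTT for 30 min, room temperature, dark. Fluorescence 525/598 nm read; normalized to DMSO and 10 uM DA3003; Hill fit.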

[10] = system: C33A; assay: Primary qHTS to identify gynecologic anti-cancer compounds using libraries of approved drugs and bioactive compounds (AID 1345084); conditions: Gynecologic cancer cell panel viability, ATPlite luminescence, 48 h; series mostly up to 57.5 µM; further: nearly all actives have a fitted effect of over 55% in size
Summary of the method: (§1)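 Five-concentration response, 48 h; readout is ATP-driven luciferase luminescence.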

[11] = system: CAOV3; assay: as above; conditions: Gynecologic cancer cell panel viability, ATPlite luminescence, 48 h; series mostly up to 57.5 µM
Summary of the method: as §1

[12] = system: CASKI; assay: as above; conditions: Gynecologic cancer cell panel viability, ATPlite luminescence, 48 h; series mostly up to 57.5 µM
Summary of the method: as §1

[13] = system: Es-2; assay: as above; conditions: Gynecologic cancer cell panel viability, ATPlite luminescence, 48 h; series mostly up to 57.5 µM
Summary of the method: as §1

[14] = system: HeLa; assay: as above; conditions: Gynecologic cancer cell panel viability, ATPlite luminescence, 48 h; series mostly up to 57.5 µM
Summary of the method: as §1

[15] = system: JEG-3; assay: as above; conditions: Gynecologic cancer cell panel viability, ATPlite luminescence, 48 h; series mostly up to 57.5 µM
Summary of the method: as §1

[16] = system: OV90; assay: as above; conditions: Gynecologic cancer cell panel viability, ATPlite luminescence, 48 h; series mostly up to 57.5 µM
Summary of the method: as §1

[17] = system: Tov-21-G; assay: as above; conditions: Gynecologic cancer cell panel viability, ATPlite luminescence, 48 h; series mostly up to 57.5 µM
Summary of the method: as §1

[18] = system: Tov112D; assay: as above; conditions: Gynecologic cancer cell panel viability, ATPlite luminescence, 48 h; series mostly up to 57.5 µM
Summary of the method: as §1

[19] = Cytotoxicity counterscreen for inhibitors of SARS-CoV-2 cell entry (AID 1645845; calls by dose curve; further: nearly all actives have a fitted effect of over 50% in size; further: potency means the concentration at half of the fitted maximal effect)
Summary of the method: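 48 h compound treatment (after 1 h preincubation), HEK293-ACE2 cells, 37 C/5% CO2; ATP luminescence endpoint; normalized to cell wells and media blanks.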

[20] = Primary qHTS to identify inhibitors of SARS-CoV-2 cell entry (AID 1645846; calls by dose curve; further: nearly all actives have a fitted effect of over 45% in size); conditions: activity change, negative = inhibition: at 57.1 µM (top of the series) unless noted
Summary of the method: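 Inhibition of spike-mediated entry was scored in human ACE2-transfected Expi293F cells. Particles were MLV-pseudotyped with Wuhan-Hu-1 S carrying a 19-aa C-terminal deletion; signal was luciferase after two days, scaled between spike PP and fusion-protein-free PP.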

[21] = system: CRL-7250; assay: qHTS assay to identify novel small-molecules to repurpose for Merkel cell carcinoma treatment (AID 1296009); conditions: MCC and control cell lines, CellTiter-Glo viability, 72 h; series mostly up to 92 µM; further: nearly all actives have a fitted effect of over 60% in size
Summary of the method: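 72 hr, 37 degree celsius; NPC 8-pt / MIPE 11-pt dose response; compound pinned in DMSO; CellTiter-Glo, 10 min RT, luminescence; normalized to no-cell and DMSO controls.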

Measured: Potency

C=CC(C)(C)C12C=C(O)C(=O)N3/C(=C\c4cnc[nH]4)C(=O)NC31N(OC)c1ccccc12 (stereo not drawn)
inactive: [2] | [3] | [5] | [6] inactive [at 25.7 µM] | [8] | [9] | [10] | [11] | [12] | [13] | [14] | [15] | [16] | [17] | [18]
active: [1] 7.96 µM | [4] 10 µM | [7] 4.12 µM

CC(C)N(C[C@H]1O[C@@H](n2cnc3c(N)ncnc32)[C@H](O)[C@@H]1O)C1CC(CCc2nc3ccc(C(C)(C)C)cc3[nH]2)C1 (stereo partly drawn)
inactive: [19] | [20] | [21]

Cn1nccc1Nc1nccc(-c2ccn([C@H](CO)c3ccc(Cl)c(F)c3)c(=O)c2)n1
active: [19] 11.2 µM
inactive: [21]
